# Laboratory results published in article PMC11006913.
# What was measured:
# Assay in all cases: PBM; 200 nM protein, PBS
# Details in all cases: dsDNA, one strand shown
# HOXC9 [1] = target: HOXC9 (Homo sapiens, UniProt P31274 178-260, K195R)
# HOXB6 [2] = target: HOXB6 (Homo sapiens, UniProt P17509 132-218, K202E)
# HOXC9 [3] = target: HOXC9 (Homo sapiens, UniProt P31274 178-260)
# HOXC9 [4] = target: HOXC9 (Homo sapiens, UniProt P31274 178-260, R193K)
# HOXC9 [5] = target: HOXC9 (Homo sapiens, UniProt P31274 178-260, R222W)
# Sequence of HOXC9 (Homo sapiens, UniProt P31274 178-260, R222W) (P31274 178-260 R222W): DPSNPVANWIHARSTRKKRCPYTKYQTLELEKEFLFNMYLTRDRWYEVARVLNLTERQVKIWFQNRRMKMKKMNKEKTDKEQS
# HOXB6 [6] = target: HOXB6 (Homo sapiens, UniProt P17509 132-218)
# Sequence of HOXB6 (Homo sapiens, UniProt P17509 132-218) (P17509 132-218): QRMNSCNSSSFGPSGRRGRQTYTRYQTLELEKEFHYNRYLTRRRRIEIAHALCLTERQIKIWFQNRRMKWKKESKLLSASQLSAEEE
# HOXD13 [7] = target: HOXD13 (Homo sapiens, UniProt P35453 263-343, T313R)
# Sequence of HOXD13 (Homo sapiens, UniProt P35453 263-343, T313R) (P35453 263-343 T313R): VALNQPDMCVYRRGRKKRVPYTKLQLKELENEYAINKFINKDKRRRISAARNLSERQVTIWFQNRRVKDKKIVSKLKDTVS
# HOXD13 [8] = target: HOXD13 (Homo sapiens, UniProt P35453 263-343)
# Sequence of HOXD13 (Homo sapiens, UniProt P35453 263-343) (P35453 263-343): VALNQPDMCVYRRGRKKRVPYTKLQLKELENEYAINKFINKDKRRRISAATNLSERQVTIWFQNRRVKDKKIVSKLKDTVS
# HOXD13 [9] = target: HOXD13 (Homo sapiens, UniProt P35453 263-343, T313A)
# Sequence of HOXD13 (Homo sapiens, UniProt P35453 263-343, T313A) (P35453 263-343 T313A): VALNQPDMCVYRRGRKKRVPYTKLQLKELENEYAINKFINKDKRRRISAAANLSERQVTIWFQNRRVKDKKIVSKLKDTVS
# HOXB9 = HOXB9 (Homo sapiens, UniProt P17482 171-250, R186Q)
# Sequence of HOXB9 (P17482 171-250 R186Q): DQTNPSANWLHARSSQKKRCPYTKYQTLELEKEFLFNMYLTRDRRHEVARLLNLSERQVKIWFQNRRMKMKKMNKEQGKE
# HOXA2 [10] = target: HOXA2 (Homo sapiens, UniProt O43364 129-215, R185T)
# Sequence of HOXA2 (Homo sapiens, UniProt O43364 129-215, R185T) (O43364 129-215 R185T): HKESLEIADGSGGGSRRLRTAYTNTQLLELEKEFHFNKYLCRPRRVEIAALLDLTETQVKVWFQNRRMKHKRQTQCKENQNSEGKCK
# HOXA2 [11] = target: HOXA2 (Homo sapiens, UniProt O43364 129-215, R185K)
# Sequence of HOXA2 (Homo sapiens, UniProt O43364 129-215, R185K) (O43364 129-215 R185K): as the sequence (O43364 129-215 R185T) above, with T57K counted along it
# PROP1 [12] = target: PROP1 (Homo sapiens, UniProt O75360 56-141)
# Sequence of PROP1 (Homo sapiens, UniProt O75360 56-141) (O75360 56-141): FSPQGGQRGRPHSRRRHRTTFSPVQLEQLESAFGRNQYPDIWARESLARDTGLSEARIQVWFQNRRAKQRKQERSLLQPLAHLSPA
# PROP1 [13] = target: PROP1 (Homo sapiens, UniProt O75360 56-141, R99H)
# Sequence of PROP1 (Homo sapiens, UniProt O75360 56-141, R99H) (O75360 56-141 R99H): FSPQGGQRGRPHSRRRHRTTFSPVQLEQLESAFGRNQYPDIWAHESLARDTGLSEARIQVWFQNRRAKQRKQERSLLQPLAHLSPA
# PROP1 [14] = target: PROP1 (Homo sapiens, UniProt O75360 56-141, F88S)
# Sequence of PROP1 (Homo sapiens, UniProt O75360 56-141, F88S) (O75360 56-141 F88S): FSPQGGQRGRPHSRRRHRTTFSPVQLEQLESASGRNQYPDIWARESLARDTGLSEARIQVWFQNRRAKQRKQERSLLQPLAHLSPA
# HOXA2 [15] = target: HOXA2 (Homo sapiens, UniProt O43364 129-215, Y150S)
# Sequence of HOXA2 (Homo sapiens, UniProt O43364 129-215, Y150S) (O43364 129-215 Y150S): as the sequence (O43364 129-215 R185T) above, with Y22S, T57R counted along it
# HOXA2 [16] = target: HOXA2 (Homo sapiens, UniProt O43364 129-215)
# Sequence of HOXA2 (Homo sapiens, UniProt O43364 129-215) (O43364 129-215): as the sequence (O43364 129-215 R185T) above, with T57R counted along it
# ALX3 [17] = target: ALX3 (Homo sapiens, UniProt O95076 139-225, N203Q)
# Sequence of ALX3 (Homo sapiens, UniProt O95076 139-225, N203Q) (O95076 139-225 N203Q): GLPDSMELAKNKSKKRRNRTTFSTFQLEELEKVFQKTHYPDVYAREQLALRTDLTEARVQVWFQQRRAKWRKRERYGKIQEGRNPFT
# ALX3 [18] = target: ALX3 (Homo sapiens, UniProt O95076 139-225)
# Sequence of ALX3 (Homo sapiens, UniProt O95076 139-225) (O95076 139-225): as the sequence (O95076 139-225 N203Q) above, with Q65N counted along it
# ALX3 [19] = target: ALX3 (Homo sapiens, UniProt O95076 139-225, L168Q)
# Sequence of ALX3 (Homo sapiens, UniProt O95076 139-225, L168Q) (O95076 139-225 L168Q): as the sequence (O95076 139-225 N203Q) above, with L30Q, Q65N counted along it
# ALX3 [20] = target: ALX3 (Homo sapiens, UniProt O95076 139-225, L168V)
# Sequence of ALX3 (Homo sapiens, UniProt O95076 139-225, L168V) (O95076 139-225 L168V): as the sequence (O95076 139-225 N203Q) above, with L30V, Q65N counted along it
# ALX3 [21] = target: ALX3 (Homo sapiens, UniProt O95076 139-225, N203S)
# Sequence of ALX3 (Homo sapiens, UniProt O95076 139-225, N203S) (O95076 139-225 N203S): as the sequence (O95076 139-225 N203Q) above, with Q65S counted along it
# MSX2 [22] = target: MSX2 (Homo sapiens, UniProt P35548 130-214, R199I)
# Sequence of MSX2 (Homo sapiens, UniProt P35548 130-214, R199I) (P35548 130-214 R199I): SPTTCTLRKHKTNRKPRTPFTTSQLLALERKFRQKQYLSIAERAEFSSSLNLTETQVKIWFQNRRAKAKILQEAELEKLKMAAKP
# MSX2 [23] = target: MSX2 (Homo sapiens, UniProt P35548 130-214)
# Sequence of MSX2 (Homo sapiens, UniProt P35548 130-214) (P35548 130-214): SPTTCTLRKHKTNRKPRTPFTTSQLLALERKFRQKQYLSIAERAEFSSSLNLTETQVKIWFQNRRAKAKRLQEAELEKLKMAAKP
# MSX2 [24] = target: MSX2 (Homo sapiens, UniProt P35548 130-214, F161Y)
# Sequence of MSX2 (Homo sapiens, UniProt P35548 130-214, F161Y) (P35548 130-214 F161Y): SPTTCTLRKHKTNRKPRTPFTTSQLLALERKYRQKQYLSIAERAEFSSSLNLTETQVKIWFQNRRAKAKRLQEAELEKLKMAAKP
# Sequence of HOXC9 (Homo sapiens, UniProt P31274 178-260, R193K) (P31274 178-260 R193K): as the sequence (P31274 178-260 R222W) above, with R16K, W45R counted along it
# Sequence of HOXC9 (Homo sapiens, UniProt P31274 178-260) (P31274 178-260): as the sequence (P31274 178-260 R222W) above, with W45R counted along it
# Sequence of HOXC9 (Homo sapiens, UniProt P31274 178-260, K195R) (P31274 178-260 K195R): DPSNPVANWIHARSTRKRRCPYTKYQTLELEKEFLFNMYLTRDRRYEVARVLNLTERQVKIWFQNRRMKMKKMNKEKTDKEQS
# Sequence of HOXB6 (Homo sapiens, UniProt P17509 132-218, K202E) (P17509 132-218 K202E): as the sequence (P17509 132-218) above, with K71E counted along it
sequence,measurement,setting,value
GAGGGTCC,binding signal,HOXC9 [1],"9.32 upbm affinity estimate (log intensity, higher = more binding, comparable within an allelic series)"
same,binding signal,HOXB6 [2],"8.91 upbm affinity estimate (log intensity, higher = more binding, comparable within an allelic series)"
same,binding signal,HOXC9 [3],"9.31 upbm affinity estimate (log intensity, higher = more binding, comparable within an allelic series)"
same,binding signal,HOXC9 [4],"9.32 upbm affinity estimate (log intensity, higher = more binding, comparable within an allelic series)"
same,binding signal,HOXC9 [5],"9.63 upbm affinity estimate (log intensity, higher = more binding, comparable within an allelic series)"
same,binding signal,HOXB6 [6],"8.74 upbm affinity estimate (log intensity, higher = more binding, comparable within an allelic series)"
ATTTAATA,binding signal,HOXC9 [1],"12.4 upbm affinity estimate (log intensity, higher = more binding, comparable within an allelic series)"
same,binding signal,HOXC9 [3],"12.5 upbm affinity estimate (log intensity, higher = more binding, comparable within an allelic series)"
same,binding signal,HOXD13 [7],"10.9 upbm affinity estimate (log intensity, higher = more binding, comparable within an allelic series)"
same,binding signal,HOXC9 [4],"12.4 upbm affinity estimate (log intensity, higher = more binding, comparable within an allelic series)"
same,binding signal,HOXD13 [8],"11.9 upbm affinity estimate (log intensity, higher = more binding, comparable within an allelic series)"
same,binding signal,HOXD13 [9],"11.8 upbm affinity estimate (log intensity, higher = more binding, comparable within an allelic series)"
same,binding signal,HOXB9,"11.4 upbm affinity estimate (log intensity, higher = more binding, comparable within an allelic series)"
same,binding signal,HOXC9 [5],"11.1 upbm affinity estimate (log intensity, higher = more binding, comparable within an allelic series)"
TAAAGTGA,binding signal,HOXC9 [1],"11.3 upbm affinity estimate (log intensity, higher = more binding, comparable within an allelic series)"
same,binding signal,HOXC9 [3],"11.4 upbm affinity estimate (log intensity, higher = more binding, comparable within an allelic series)"
same,binding signal,HOXC9 [4],"11.4 upbm affinity estimate (log intensity, higher = more binding, comparable within an allelic series)"
CTTATAAA,binding signal,HOXC9 [1],"11.3 upbm affinity estimate (log intensity, higher = more binding, comparable within an allelic series)"
same,binding signal,HOXC9 [3],"11.2 upbm affinity estimate (log intensity, higher = more binding, comparable within an allelic series)"
same,binding signal,HOXD13 [7],"10.7 upbm affinity estimate (log intensity, higher = more binding, comparable within an allelic series)"
same,binding signal,HOXC9 [4],"11.2 upbm affinity estimate (log intensity, higher = more binding, comparable within an allelic series)"
same,binding signal,HOXD13 [8],"11.8 upbm affinity estimate (log intensity, higher = more binding, comparable within an allelic series)"
same,binding signal,HOXD13 [9],"11.5 upbm affinity estimate (log intensity, higher = more binding, comparable within an allelic series)"
CGGAGCCC,binding signal,HOXC9 [1],"9.46 upbm affinity estimate (log intensity, higher = more binding, comparable within an allelic series)"
same,binding signal,HOXA2 [10],"7.2 upbm affinity estimate (log intensity, higher = more binding, comparable within an allelic series)"
same,binding signal,HOXC9 [3],"9.37 upbm affinity estimate (log intensity, higher = more binding, comparable within an allelic series)"
same,binding signal,HOXC9 [4],"9.44 upbm affinity estimate (log intensity, higher = more binding, comparable within an allelic series)"
same,binding signal,HOXA2 [11],"10.2 upbm affinity estimate (log intensity, higher = more binding, comparable within an allelic series)"
same,binding signal,PROP1 [12],"6.65 upbm affinity estimate (log intensity, higher = more binding, comparable within an allelic series)"
same,binding signal,PROP1 [13],"6.77 upbm affinity estimate (log intensity, higher = more binding, comparable within an allelic series)"
same,binding signal,HOXC9 [5],"9.51 upbm affinity estimate (log intensity, higher = more binding, comparable within an allelic series)"
same,binding signal,PROP1 [14],"6.36 upbm affinity estimate (log intensity, higher = more binding, comparable within an allelic series)"
same,binding signal,HOXA2 [15],"10.1 upbm affinity estimate (log intensity, higher = more binding, comparable within an allelic series)"
same,binding signal,HOXA2 [16],"7.02 upbm affinity estimate (log intensity, higher = more binding, comparable within an allelic series)"
GGAGAACC,binding signal,HOXC9 [1],"9.48 upbm affinity estimate (log intensity, higher = more binding, comparable within an allelic series)"
same,binding signal,HOXC9 [3],"9.62 upbm affinity estimate (log intensity, higher = more binding, comparable within an allelic series)"
same,binding signal,HOXD13 [7],"9.57 upbm affinity estimate (log intensity, higher = more binding, comparable within an allelic series)"
same,binding signal,HOXC9 [4],"9.52 upbm affinity estimate (log intensity, higher = more binding, comparable within an allelic series)"
same,binding signal,HOXD13 [8],"9.46 upbm affinity estimate (log intensity, higher = more binding, comparable within an allelic series)"
same,binding signal,HOXD13 [9],"9.73 upbm affinity estimate (log intensity, higher = more binding, comparable within an allelic series)"
same,binding signal,HOXC9 [5],"9.79 upbm affinity estimate (log intensity, higher = more binding, comparable within an allelic series)"
CCCCCCTC,binding signal,HOXC9 [1],"9.44 upbm affinity estimate (log intensity, higher = more binding, comparable within an allelic series)"
same,binding signal,HOXC9 [3],"9.34 upbm affinity estimate (log intensity, higher = more binding, comparable within an allelic series)"
same,binding signal,ALX3 [17],"7.49 upbm affinity estimate (log intensity, higher = more binding, comparable within an allelic series)"
same,binding signal,HOXD13 [7],"8.92 upbm affinity estimate (log intensity, higher = more binding, comparable within an allelic series)"
same,binding signal,HOXC9 [4],"9.54 upbm affinity estimate (log intensity, higher = more binding, comparable within an allelic series)"
same,binding signal,HOXD13 [8],"9.09 upbm affinity estimate (log intensity, higher = more binding, comparable within an allelic series)"
same,binding signal,ALX3 [18],"7.67 upbm affinity estimate (log intensity, higher = more binding, comparable within an allelic series)"
same,binding signal,PROP1 [12],"6.57 upbm affinity estimate (log intensity, higher = more binding, comparable within an allelic series)"
same,binding signal,PROP1 [13],"6.41 upbm affinity estimate (log intensity, higher = more binding, comparable within an allelic series)"
same,binding signal,ALX3 [19],"7.57 upbm affinity estimate (log intensity, higher = more binding, comparable within an allelic series)"
same,binding signal,HOXD13 [9],"9.19 upbm affinity estimate (log intensity, higher = more binding, comparable within an allelic series)"
same,binding signal,HOXC9 [5],"9.27 upbm affinity estimate (log intensity, higher = more binding, comparable within an allelic series)"
same,binding signal,ALX3 [20],"7.44 upbm affinity estimate (log intensity, higher = more binding, comparable within an allelic series)"
same,binding signal,PROP1 [14],"5.9 upbm affinity estimate (log intensity, higher = more binding, comparable within an allelic series)"
same,binding signal,ALX3 [21],"7.51 upbm affinity estimate (log intensity, higher = more binding, comparable within an allelic series)"
GCGTCGCC,binding signal,HOXC9 [1],"9.69 upbm affinity estimate (log intensity, higher = more binding, comparable within an allelic series)"
same,binding signal,HOXC9 [3],"9.74 upbm affinity estimate (log intensity, higher = more binding, comparable within an allelic series)"
same,binding signal,MSX2 [22],"9.45 upbm affinity estimate (log intensity, higher = more binding, comparable within an allelic series)"
same,binding signal,HOXC9 [4],"9.48 upbm affinity estimate (log intensity, higher = more binding, comparable within an allelic series)"
same,binding signal,MSX2 [23],"9.4 upbm affinity estimate (log intensity, higher = more binding, comparable within an allelic series)"
same,binding signal,HOXC9 [5],"9.77 upbm affinity estimate (log intensity, higher = more binding, comparable within an allelic series)"
same,binding signal,MSX2 [24],"9.49 upbm affinity estimate (log intensity, higher = more binding, comparable within an allelic series)"
TTCATAAA,binding signal,HOXC9 [1],"11.7 upbm affinity estimate (log intensity, higher = more binding, comparable within an allelic series)"
same,binding signal,HOXC9 [3],"11.7 upbm affinity estimate (log intensity, higher = more binding, comparable within an allelic series)"
same,binding signal,HOXC9 [4],"11.7 upbm affinity estimate (log intensity, higher = more binding, comparable within an allelic series)"
ATTATCGG,binding signal,HOXC9 [1],"11.3 upbm affinity estimate (log intensity, higher = more binding, comparable within an allelic series)"
same,binding signal,HOXC9 [3],"11.5 upbm affinity estimate (log intensity, higher = more binding, comparable within an allelic series)"
same,binding signal,HOXC9 [4],"11.4 upbm affinity estimate (log intensity, higher = more binding, comparable within an allelic series)"
